HT1080 IDH1KD tx: kills HT-1080 cells with IDH1 knockdown; HT-1080 IDH1 knockdown viability, ATP luminescence, 48 h; Potency, µM (series often up to 46.1 µM), actives largely listed as cytotoxic; actives 2% (n = 360,000)
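CellTiter-Glo luminescence after 48 h compound exposure at 37 degrees C of IDH1-knockdown HT-1080 cells in 5% FBS RPMI. %Activity scaled between DMSO wells and cell-free media wells, with curves fitted and assigned curve classes.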
KB-3-1 tox: KB-3-1 parental cell cytotoxicity | KB-3-1 viability, CellTiter-Glo ATP luminescence, 72 h | Potency, µM (highest dose often 46.1 µM), most hits filed as cytotoxic | actives 1.4% (n = 400,000); also: nearly all actives have a fitted effect of over 60% in size
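Multi-concentration cytotoxicity screen in KB-3-1 cells grown in DMEM lacking phenol red with 10% FBS. After 72 h at 37 °C with compound, ATP-dependent luminescence was recorded.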
KB-V1 MDR tox: KB-V1 MDR subline cytotoxicity; KB-V1 MDR cells viability, CellTiter-Glo, 72 h; AID 1347076; actives 3.4% (n = 400,000); Potency, µM (series often up to 46.1 µM), actives largely listed as cytotoxic; also: nearly all actives have a fitted effect of over 60% in size
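Following 72 h at 37 degrees C with compound, KB-V1 cell viability was read by CellTiter-Glo luminescence, medium being phenol-red-free DMEM plus 10% FBS; concentration-response parameters came from normalized, curve-fitted qHTS data.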
MCF10A rereplic: inducers of DNA re-replication in MCF 10A breast cells; MCF 10A DNA re-replication, Hoechst nuclear intensity, 48 h; Potency, µM (highest dose often 46.1 µM), most hits filed as activators; actives 2.9% (n = 350,000); also: nearly all actives have a fitted effect of over 50% in size
SW480 rerep: inducers of DNA re-replication in SW480 colon cancer cells | AID 624297 | Potency, µM (doses to about 46.1 µM), actives largely listed as activators | actives 1.8% (n = 340,000) | SW480 DNA re-replication, Hoechst DNA content imaging, 48 h; also: nearly all actives have a fitted effect of over 55% in size
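Compounds, transferred as 23 nL by pin tool, were incubated with cells for 48 hr; DNA content per nucleus was then quantified by Hoechst staining and fluorescence plate imaging.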
HT1080NT lethal: kills 2HG-producing HT-1080-NT fibrosarcoma cells; HT-1080-NT fibrosarcoma viability, CellTiter-Glo ATP luminescence, 48 h; Potency, µM (top dose mostly 46.1 µM), usual class: cytotoxic; actives 1.6% (n = 360,000);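 also: NT is the 2HG producing partner of a matched IDH1 knockdown line; nearly all actives have a fitted effect of over 55% in size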
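Viability by CellTiter-Glo luminescence after 48 h compound exposure at 37C of HT-1080-NT cells (750/well, RPMI, 5% FBS). % activity scaled between DMSO wells and medium-only wells, then curve-fitted and categorized by curve class.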
A number is an active result; . = inactive; ? = inconclusive; / = no result shown; [ ] = remark or other dose. This is a sample that favours compounds with a hit; in the whole collection about 7.9% have one here. Calls follow the shape of the dose curve; as a rule, active = well fitted curve in the direction sought with a large enough effect; inconclusive = small, poorly fitted or top-dose-only effect, or another doubt; inactive = no such curve, though single readings can be large; an effect the other way counts as inactive or inconclusive.

SMILES	HT1080 IDH1KD tx	KB-3-1 tox	KB-V1 MDR tox	MCF10A rereplic	SW480 rerep	HT1080NT lethal
Cc1cccc(/C=C(\c2nc3ccccc3[nH]2)S(=O)(=O)c2ccccc2)c1	9.2µM	4.1µM	18µM	5.8µM	?	9.2µM
CCc1ccc(NC(=O)c2ccc(F)c(S(=O)(=O)N(CC)c3ccccc3)c2)cc1	?	.	.	.	.	.
COc1ccc(/C=C/C(=O)c2c(O)ccc3c(C)cc(=O)oc23)cc1	?	.	.	21µM	.	?
N#C/C(=C\c1cn(-c2ccccc2)nc1-c1cc2ccccc2o1)c1nc2ccccc2[nH]1	.	.	?	?	2.9µM	.
Cc1nnc(SCC(=O)N2c3ccccc3C(C)(c3ccccc3)CC2(C)C)s1 (stereo unspecified)	.	16µM	8.2µM	?	.	.
Cc1cccc(N=Nc2ccc(O)c3ncccc23)c1	7.3µM	?	.	?	.	?
CC1CCCCN1CCNC(=O)c1ccc2c(=O)n(Cc3ccc(Cl)cc3)c(=S)[nH]c2c1 (stereo unspecified)	23.1µM	.	.	7.31µM	?	20.6µM
c1ccc(Cn2nnc3c(Nc4ccc5c(c4)OCO5)nc(C4CC4)nc32)cc1	?	.	.	10µM	.	?
CCN=C1S/C(=C\c2cn(C(C)=O)nc2-c2ccccc2)C(=O)N1CC	.	.	18.4µM	?	.	.
CCOC(=O)c1ccccc1NC1(c2ccc(OC)cc2)C(=O)c2ccccc2C1=O	/	.	.	/	/	/
CC(=O)c1ccc(N2CCN(C(=S)Nc3cc(C)ccn3)CC2)cc1	/	?	.	/	/	/
O=C1C2C3C=CC(CNS(=O)(=O)c4ccccc4)(O3)C2C(=O)N1c1ccc(Cl)cc1 (stereo unspecified)	.	.	?	?	11.6µM	.
COc1cccc2c1OCC(C(=O)O)C2 (stereo unspecified)	?	.	.	.	.	.
CCOC(=O)N1CCN(C(=O)C2CCN(C(=O)c3ccc(C(C)(C)C)cc3)CC2)CC1	.	.	.	.	.	.
Cc1ccc(NC(=O)CN(c2ccccc2)S(=O)(=O)N(C)C)cc1	.	.	14.6µM	.	.	.
NNc1nc(-c2ccccc2)nc2sc3c(c12)CCCC3	.	.	?	.	.	.
COc1ccc(NC(=O)C(NC(=O)OC(C)(C)C)C(C)OCc2ccccc2)cc1 (stereo unspecified)	?	.	4.1µM	.	.	.
CC(C)c1ccc(C(=O)NCCCN2CCN(CCCNC(=O)c3ccc(C(C)C)cc3)CC2)cc1	?	.	?	23.1µM	?	18.4µM
CS(=O)(=O)c1nc([N+](=O)[O-])nn1CCCc1ccccc1	?	26µM	?	4.6µM	.	?
COc1ccc2nc3cc(Cl)ccc3c(Nc3ccc(O)c(CN4CCN(C)CC4)c3)c2c1	16µM	?	?	.	?	?
CCc1c(C)nc2nncn2c1Nc1ccc(C)c(F)c1	/	.	?	/	/	/
COc1ccc(CCn2c(=N)c(S(=O)(=O)c3ccccc3)cc3c(=O)n4ccccc4nc32)cc1	.	.	.	3.7µM	.	.
CCc1ccc(NC(=O)CSc2nc3ncc(Br)cc3[nH]2)cc1	.	.	.	12µM	.	.
Cn1c(SCc2ccccc2F)nc2cccnc21	.	.	18µM	.	.	.
COc1ccc(S(=O)(=O)N(CC(=O)Nc2ccccc2Cl)Cc2ccccc2)cc1	/	.	?	/	/	/
SMILES	HT1080 IDH1KD tx	KB-3-1 tox	KB-V1 MDR tox	MCF10A rereplic	SW480 rerep	HT1080NT lethal
CS(=O)(=O)NNC(=O)c1cc2cc3ccccc3nc2s1	.	.	.	.	.	.
Brc1cccc(OCCCNC2CCCC2)c1	.	.	.	.	.	.
O=C(c1ccco1)N(CCC(c1ccccc1)c1ccco1)Cc1ccc(F)cc1 (stereo unspecified)	?	.	7.3µM	10µM	?	?
O=C(NCC1CCCO1)C1CCCN(S(=O)(=O)c2ccc(Cl)cc2)C1 (stereo unspecified)	.	.	.	.	.	.
N#Cc1cc2nc(O)c(O)nc2cc1[N+](=O)[O-]	.	.	.	.	.	.
Cn1c(SCC(=O)NCc2ccco2)nnc1-c1cccc(NC(=O)c2ccccc2)c1	/	.	.	/	/	/
Oc1cccc(C(Nc2nccs2)c2ccc3cccnc3c2O)c1 (stereo unspecified)	18.4µM	3.26µM	?	11.6µM	?	29.1µM
N#CC1C=Cc2c(ccc3ccccc23)N1C(=O)c1ccccc1 (stereo unspecified)	?	0.46µM	.	1.5µM	3.7µM	1.8µM
Cc1cccc(C)c1NC(=O)CCCSc1nnc(-c2ccc(F)cc2)n1-c1ccccc1	.	16.4µM	2.31µM	?	.	.
Nc1c(C(=O)NCc2ccc(F)cc2)c2nc3ccccc3nc2n1CCCN1CCOCC1	?	?	?	?	3.7µM	?
CCCn1c(C(O)c2ccc(C)cc2)nc2ccccc21 (stereo unspecified)	.	.	.	?	.	.
CC(NC(=O)C(C)(C)C)C(c1cccs1)N1CCOCC1 (stereo unspecified)	.	.	.	.	.	.
COc1nc(-c2cccs2)cc(-c2ccc(C)cc2)c1C#N	?	16µM	11µM	?	4µM	?
COC(=O)[C@]12CCCCC=C1N(Cc1cccc3ccccc13)C(=O)[C@H](CC(=O)NCc1cccc3ccccc13)C2	.	.	.	/	/	.
COc1cccc(C(=O)N2CCN(Cc3nc(CC4CC4)no3)CC2)c1	.	.	.	.	.	.
Cn1c(=O)c2c(ncn2Cc2cccc(Cl)c2)n(C)c1=O	.	?	?	.	.	?
CCOC(=O)C1=C(C)NC(=O)NC1c1cn(-c2ccccc2)nc1-c1ccc(OC(C)C)cc1 (stereo unspecified)	/	.	.	/	/	/
CCOc1ccc(NC(=O)CSc2ccc(-c3ccco3)nn2)cc1	.	.	.	.	.	.
O=C(O)c1cccc(-c2ccc(/C=C3/SC(=Nc4ccccc4)N(Cc4cccnc4)C3=O)o2)c1	.	.	.	.	.	.
CC1(C)CC(NC(=O)C2CCN(S(=O)(=O)c3ccc(F)cc3)CC2)CC(C)(C)N1	.	.	.	.	.	.
O=C(Oc1ccccc1)c1cccc2cccnc12	3.98µM	.	.	.	.	3.98µM
CCCCC(O)(c1ccccc1)C(CN1CCOCC1)c1ccccc1 (stereo unspecified)	.	.	.	.	.	.

Bioassay records from PubChem BioAssay.
